Source: PubChem BioAssay (NCATS)
Results filed as inconclusive are left out. Calls of active or inactive are those of the source. The call rests on the fitted dose curve; in most records, active means well fitted curve in the direction sought with a large enough effect; inconclusive means small, poorly fitted or top-dose-only effect, or another doubt; inactive means no such curve, though single readings can be large; an effect the other way counts as inactive or inconclusive.

Legend:
[1] = qHTS of pediatric cancer cell lines to identify multiple opportunities for drug repurposing: Confirmatory screen for BT-37 cells (AID 1347117); further: potency means the concentration at half of the fitted maximal effect;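 further: viability measured after 48 h of compound exposure; nearly all actives have a fitted effect of over 55% in size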;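 on activity change, negative = cytotoxic: plate controls were DMSO for no effect and bortezomib for full effect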
How it was run: (§1)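 Viability after 48 h compound treatment at 37C, 500-1,000 cells/well, read as ATP luminescence with CellTiter-Glo. Primary screens used 11-point (MIPE, 0.78 nM-46 µM) or 8-point (NPC, 0.59 nM-46 µM) final concentrations; follow-up screens used 11-point dilutions.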

[2] = qHTS of pediatric cancer cell lines to identify multiple opportunities for drug repurposing: Confirmatory screen for MG 63 (6-TG R) cells (AID 1347119); further: nearly all actives have a fitted effect of over 55% in size; further: potency means the concentration at half of the fitted maximal effect;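 on activity change, negative = cytotoxicity: plate controls were DMSO neutral control for no effect and bortezomib for full effect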
Excerpt: (§2) Drug repurposing or repositioning has been offered as a strategy for drug development in oncology programs. This approach has special potential for childhood cancers and other rare or orphan diseases, where the expected return on new drug development has been a disincentive to pharmaceuticals.
(§3) In this project we exploit the poly-pharmacology of drugs to discover new indications via phenotypic screening of a panel of 19 well-characterized cell lines derived from solid tumors seen in children and adolescents. The goal is to identify approved drugs with previously unrecognized anticancer properties that has the potential to reveal new mechanisms and biological processes involved in carcinogenesis or drug resistance. We employed a titration-based paradigm (quantitative high-throughput screening or qHTS), where all compounds were tested at multiple concentrations for their effect on cell viability. Concentration-response curves (CRCs) were derived directly from the primary screen, and both potency and efficacy values were used to identify compounds with robust bioactivity profiles. We screened the NIH Chemical Genomics Center (NCGC) Pharmaceutical Collection (NPC) and Mechanism Interrogation Plate (MIPE) small molecule collections of approved and investigational compounds against these cell lines; and measured metabolically active cells after 48 hours of compound treatment as a proxy for cell viability.
(§4) Assay Submitter: Nathalia J. Martinez, National Center for Advancing Translational Sciences, National Institutes of Health, Rockville, MD, USA; email: natalia.martinez@nih.gov
(§5) [1] Shen, M et al. Quantitative high-throughput phenotypic screening of pediatric cancer cell lines identifies multiple opportunities for drug repurposing. Oncotarget 2017 Dec 19;9(4):4758-4772. PMID 29435139.
(§6) The cells were obtained from University of North Carolina (UNC), Pediatric Preclinical Testing Program (PPT), and Coriell Institute (CI).
(§7) qHTS cell viability assay:
(§8) Cells were assayed in growth media at a density of 500-1,000 cells/well. Five microliters of cells were dispensed into 1,536-well, white, solid-bottom, TC-treated plates (Greiner Bio One) using a multidrop dispenser and incubated at 37 degrees C, 5% CO2, under a humidified atmosphere for 5 hours. Twenty-three nanoliters of compounds and controls (neutral control DMSO or positive control bortezomib at final concentration of 2.3 µM) were subsequently transferred by Kalypsys pintool. For primary screens, the MIPE collection was tested at 11-point dilutions (final concentrations range from 0.78 nM to 46 µM) and the NPC collection at 8-point dilutions (final concentrations range from 0.59 nM to 46 µM). Compounds tested in follow-up screens were assayed at 11-point dilutions. Cells were incubated for 48 hours, followed by addition of 3 µL of CellTiter-Glo (Promega). After a 15 min incubation at room temperature, samples were analyzed for luminescence intensity using a ViewLux High-throughput CCD imager equipped with clear filters.

[3] = qHTS of pediatric cancer cell lines to identify multiple opportunities for drug repurposing: Confirmatory screen for control Hh wild type fibroblast cells (AID 1347121);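 further: plate controls were DMSO for no effect and bortezomib for full effect; nearly all actives have a fitted effect of over 70% in size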
How it was run: as §1

[4] = qHTS of pediatric cancer cell lines to identify multiple opportunities for drug repurposing: Confirmatory screen for U-2 OS cells (AID 1347122); conditions: outcome: dose series up to 45.9 µM; further: nearly all actives have a fitted effect of over 65% in size;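 on activity change, negative = cytotoxicity: plate controls were DMSO for no effect and bortezomib for full effect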
Excerpt: as §2, §3, §4, §5, §6, §7, §8

[5] = qHTS of pediatric cancer cell lines to identify multiple opportunities for drug repurposing: Confirmatory screen for Rh41 cells (AID 1347123);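 further: 48 h compound exposure; plate controls were DMSO for no effect and bortezomib for full effect; nearly all actives have a fitted effect of over 60% in size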
How it was run: as §1

[6] = qHTS of pediatric cancer cell lines to identify multiple opportunities for drug repurposing: Confirmatory screen for RD cells (AID 1347124);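 further: cells exposed to compound for 48 h before viability readout; nearly all actives have a fitted effect of over 65% in size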; further: potency means the concentration at half of the fitted maximal effect; on activity change, negative = cytotoxic: on the % scale 0 is the no-effect control and ±100 the full control effect
How it was run: as §1

[7] = qHTS of pediatric cancer cell lines to identify multiple opportunities for drug repurposing: Confirmatory screen for Rh18 cells (AID 1347125); further: on the % scale 0 is the no-effect control and ±100 the full control effect; nearly all actives have a fitted effect of over 55% in size
How it was run: as §1

[8] = qHTS of pediatric cancer cell lines to identify multiple opportunities for drug repurposing: Confirmatory screen for Rh30 cells (AID 1347126); further: on the % scale 0 is the no-effect control and ±100 the full control effect; nearly all actives have a fitted effect of over 55% in size
How it was run: as §1

[9] = qHTS of pediatric cancer cell lines to identify multiple opportunities for drug repurposing: Confirmatory screen for Saos-2 cells (AID 1347127);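 further: plate controls were DMSO for no effect and bortezomib for full effect; nearly all actives have a fitted effect of over 60% in size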
How it was run: as §1

[10] = qHTS of pediatric cancer cell lines to identify multiple opportunities for drug repurposing: Confirmatory screen for TC32 cells (AID 1347118);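 further: cells exposed to compound for 48 h before the read; nearly all actives have a fitted effect of over 65% in size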; further: potency means the concentration at half of the fitted maximal effect; on activity change, negative = cytotoxicity: on the % scale 0 is the no-effect control and ±100 the full control effect
How it was run: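 TC32 cells, 500-1,000/well in growth medium, compound-treated 48 h at 37 °C; viability from CellTiter-Glo luminescence. Primary screen: MIPE 11-point (0.78 nM–46 µM final), NPC 8-point (0.59 nM–46 µM final); confirmatory at 11-point dilutions.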

CCN(CC)CCNC(=O)c1cc(Cl)c(N)cc1OC
inactive: Potency [1] | Potency [2] | outcome [3] | outcome [4] | outcome [5] | Potency [6] | outcome [7] | outcome [8] | outcome [9]

C[C@@H]1C[C@H]2[C@@H]3C[C@H](F)C4=CC(=O)C=C[C@]4(C)[C@@]3(F)[C@@H](O)C[C@]2(C)[C@@]1(O)C(=O)CO
inactive: Potency [1] | Potency [2] | outcome [3] | outcome [4] | outcome [5] | Potency [6] | outcome [7]
active: Potency [10] 23.3 µM

Cc1ccc2nc(N)[nH]c(=O)c2c1Sc1ccncc1
inactive: outcome [4] | Potency [6] | outcome [7] | outcome [8]
active: Potency [10] 3.29 µM

CCCCC/C(C=O)=C\c1ccccc1
active: Potency [1] 14.7 µM | Potency [10] 6.57 µM
inactive: Potency [2] | outcome [3] | outcome [4] | Potency [6]

O=C(O)CN1C(=O)c2cccc3cccc(c23)C1=O
inactive: outcome [3] | outcome [4] | outcome [5] | outcome [9]
active: Potency [1] 18.5 µM | Potency [10] 3.29 µM | Potency [2] 20.8 µM | Potency [6] 3.69 µM

O=C1N=C(O)CN1/N=C/c1ccc(-c2ccc([N+](=O)[O-])cc2)o1
inactive: Potency [1] | Potency [10] | Potency [2] | outcome [3] | outcome [4] | Potency [6] | outcome [7] | outcome [8] | outcome [9]

O=c1cc[nH]c(=S)[nH]1
inactive: Potency [1] | Potency [2] | outcome [4] | outcome [5] | Potency [6] | outcome [7] | outcome [8] | outcome [9]
active: Potency [10] 9.27 µM

C[C@](N)(Cc1ccc(O)cc1)C(=O)O
inactive: activity change, negative = cytotoxic [1] -10.9% [at 5.01 µM] | Potency [10] | activity change, negative = cytotoxicity [2] 15.9% [at 5.01 µM] | activity, negative = cytotoxic [3] -2.45% [at 5.01 µM] | activity change, negative = cytotoxicity [4] 3.67% [at 5.01 µM] | activity change, negative = cytotoxic [5] 0% [at 5.01 µM] | activity change, negative = cytotoxic [6] 10.4% [at 5.01 µM] | activity change, negative = cytotoxic [7] 0.623% [at 5.01 µM] | activity change, negative = cytotoxic [8] 0% [at 5.01 µM] | activity change, negative = cytotoxic [9] 17.6% [at 5.01 µM]
